Laboratory results: PubChem BioAssay (NCATS)

Each compound was assayed against Glucocorticoid receptor (Homo sapiens) (UniProt P04150) (assay: GR-GFP Redistribution (AID 450)). Conditions: U2OS GR-GFP nuclear translocation, laser cytometry, 2 h; series mostly up to 20.6 µM;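 active means compounds whose dose series gives a full or clear partial fitted curve of increased nuclear translocation; inconclusive means weak partial curve or effect only at the top dose; inactive means no dose-dependent translocation response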.
Chain of Glucocorticoid receptor (Homo sapiens) (P04150 whole entry, looked up): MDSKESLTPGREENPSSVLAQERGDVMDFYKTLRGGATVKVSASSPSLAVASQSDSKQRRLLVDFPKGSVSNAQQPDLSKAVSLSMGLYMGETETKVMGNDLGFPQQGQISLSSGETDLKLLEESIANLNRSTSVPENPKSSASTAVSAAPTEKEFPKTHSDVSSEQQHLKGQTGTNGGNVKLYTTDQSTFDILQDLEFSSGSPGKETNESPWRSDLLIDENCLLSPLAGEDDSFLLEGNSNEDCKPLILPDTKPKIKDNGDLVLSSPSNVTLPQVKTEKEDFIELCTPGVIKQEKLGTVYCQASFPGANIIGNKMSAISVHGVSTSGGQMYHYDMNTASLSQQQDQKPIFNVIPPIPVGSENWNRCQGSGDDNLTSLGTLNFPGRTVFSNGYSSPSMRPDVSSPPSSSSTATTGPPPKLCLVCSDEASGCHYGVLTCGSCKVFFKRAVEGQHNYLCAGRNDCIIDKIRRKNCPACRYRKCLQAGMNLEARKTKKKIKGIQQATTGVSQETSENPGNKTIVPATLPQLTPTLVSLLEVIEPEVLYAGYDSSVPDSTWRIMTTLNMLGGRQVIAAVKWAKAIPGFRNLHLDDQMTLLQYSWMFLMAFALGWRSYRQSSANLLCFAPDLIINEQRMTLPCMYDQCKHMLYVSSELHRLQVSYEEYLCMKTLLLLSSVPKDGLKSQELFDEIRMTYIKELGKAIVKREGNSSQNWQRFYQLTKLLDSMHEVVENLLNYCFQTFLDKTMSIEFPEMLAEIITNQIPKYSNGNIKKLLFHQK
Potency means the concentration at half of the fitted maximal effect.

Potency, inactive:
Cc1ccc(Cn2ncc3c(N4CCOCC4)ncnc32)cc1 > 20.6 µM
CCOC(=O)C1=C(c2ccccc2)NC(SCC(=O)Nc2ccccc2C)=C(C#N)C1c1ccco1 (stereo not given) > 20.6 µM
CCSc1nc(N)c2c3c(sc2n1)CCC3 > 20.6 µM
CCCSc1nc(O)c(C2OC(=O)c3c2ccc(OC)c3OC)c(=O)n1C (stereo not given) > 20.6 µM
C=C(C)CN1CCN(c2c(CCC#N)c(C)c(C#N)c3nc4ccccc4n23)CC1 > 20.6 µM
c1ccc(CN2CCN(c3nc(-c4ccccn4)nc4ccccc34)CC2)cc1 > 20.6 µM
CCOc1nnnc2c1sc1nc(N3CCOCC3)c3c(c12)CC(C)(C)OC3 > 20.6 µM
CC(=O)Oc1ccccc1C1OC(=O)c2ccccc2N1C(C)=O (stereo not given) > 20.6 µM
Cc1c(C)[n+](=O)c2c(n1[O-])CCC2 > 20.6 µM
O=C(c1ccc(N2C(=O)C3CC=C(Cl)CC3C2=O)cc1)N1CCCCC1 (stereo not given) > 20.6 µM
Cc1cccc(N)c1SC1CCCCC1O (stereo not given) > 20.6 µM
CCC(c1c(C)n(C)n(-c2ccccc2)c1=O)c1c(C)n(C)n(-c2ccccc2)c1=O > 20.6 µM
Cc1[nH]nc(-c2ccc(O)cc2O)c1Oc1ccccc1 > 20.6 µM
Nc1nnnn1CC(=O)OCc1cccc(Br)c1 > 20.6 µM
CC(C)OC(=O)CCNc1n[nH]c(=O)[nH]c1=O > 20.6 µM
